DT40 TDP1 CPT – DT40-hTDP1 cell growth loss with CPT. chicken DT40 Tdp1-/-;hTDP1 cells + 20 nM CPT, ATP luminescence, 48 h. Potency, µM (series often up to 46.2 µM), for the others: at the highest dose activity change, negative = growth inhibition, most hits filed as inhibitors. hit rate 12% among 420,000; also: potency is read from the fitted curve at half-maximal effect; nearly all actives have a fitted effect of over 55% in size
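Cell growth measured by CellTiter-Glo luminescence after a minimum 48 h, 37 C compound exposure with 20 nM CPT in Tdp1-knockout DT40 cells stably expressing hTDP1, seeded 400/well; qHTS titration format.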
HT1080NT lethal – kills 2HG-producing HT-1080-NT fibrosarcoma cells; HT-1080-NT fibrosarcoma viability, CellTiter-Glo ATP luminescence, 48 h; Potency, µM (top dose mostly 46.1 µM), without a hit: at the top dose activity, negative = less viability, hits mostly cytotoxic; hit rate 1.6% among 360,000; AID 686970;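 also: NT is the 2HG producing partner of a matched IDH1 knockdown line; potency is read from the fitted curve at half-maximal effect; 0% = DMSO-treated cells and -100% = media-only wells without cells; nearly all actives have a fitted effect of over 55% in size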
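A 48-hour cytotoxicity screen used HT-1080-NT cells plated 2 hours before compound delivery. ATP-based CellTiter-Glo luminescence measured viability, normalized to DMSO and no-cell controls.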
HT1080 IDH1KD tx – HT-1080 IDH1 knockdown cell toxicity (counter line); HT-1080 IDH1 knockdown viability, ATP luminescence, 48 h; Potency, µM (highest dose often 46.1 µM), for the others: at the highest dose activity, negative = toxicity, actives largely listed as cytotoxic; hit rate 2% among 360,000; AID 686971;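 also: potency is read from the fitted curve at half-maximal effect; 0% = DMSO wells and -100% = cell-free medium wells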
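CellTiter-Glo luminescence after 48 h compound exposure at 37 degrees C of IDH1-knockdown HT-1080 cells in 5% FBS RPMI. %Activity scaled between DMSO wells and cell-free media wells, with curves fitted and assigned curve classes.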
TDP1 cell noCPT – qHTS for Inhibitors of human tyrosyl-DNA phosphodiesterase 1 (TDP1): qHTS in cells in absence of CPT; DT40 Tdp1-/- hTDP1 cells, no CPT, ATP luminescence, 48 h; Potency, µM (highest dose often 46.2 µM), for inactives: at the highest dose activity change, negative = growth inhibition, hits mostly inhibitors; hit rate 15% among 420,000; AID 686978, 2013; also: potency is read from the fitted curve at half-maximal effect; nearly all actives have a fitted effect of over 55% in size
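Stably hTDP1-transfected Tdp1-null chicken DT40 cells were treated with library compounds minus camptothecin and grown for at least 48 hr at 37 °C, after which cellular ATP was quantified by luminescence.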
ELG1 DNA repair – inhibitors of ELG1-dependent DNA repair in HEK293T cells; hit rate 2.3% among 330,000; HEK293T ELG1-luciferase reporter, luminescence, 16 h; DNA damage induced by 5-fluorouridine; AID 504467; Potency, µM (titrated, usually from 46.1 µM), for the others: top-dose activity change, negative = inhibition, usual class: inhibitors; also: potency is read from the fitted curve at half-maximal effect; nearly all actives have a fitted effect of over 55% in size
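Luminescence from the luciferase reporter, measured 30 min after ONE-Glo reagent at room temperature, was the read-out. Beforehand, 2,000 cells per well were exposed for 16 hr at 37 °C to 5-fluorouridine together with compound or vehicle.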
IL-1B inflam inh – inflammasome signaling inhibition, IL-1 beta readout | THP-1 LPS/ATP IL-1B secretion, AlphaLISA, 16 h; stronger effect = lower value | activity change, % at 57.5 µM | hit rate 4.7% among 360,000; in the data active = activity change below about -50%; inconclusive = mostly about -30% to -49%
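THP-1 cells pretreated 1 hr with compounds (up to 57.5 uM final), then stimulated with LPS (250 ng/mL final) plus ATP (1.25 mM final); secreted IL-1B measured by AlphaLISA after 16 hr, decreased signal indicating inhibition.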
ELG1 FLuc counter – luciferase inhibition in cell-free luciferin readout for ELG1 hits; AID 624247; cell-free firefly luciferase luminescence counter-screen, ViewLux; Potency, µM (titrated, usually from 46.1 µM), for inactives: at the highest dose activity change, negative = inhibition, actives largely listed as inhibitors; hit rate 3% among 350; shares compounds with ELG1 DNA repair; also: potency is read from the fitted curve at half-maximal effect
ELG1-Luc inh – human ELG1 repair inhibition, luciferase-tagged ELG1 confirmation | Potency, µM (doses to about 46.1 µM), for inactives: top-dose activity change, negative = inhibition, most hits filed as inhibitors | HEK293T ELG1-luciferase levels, luminescence; cells co-treated with 5-fluorouridine | hit rate 68% among 670 | shares compounds with ELG1 DNA repair; also: potency is read from the fitted curve at half-maximal effect; nearly all actives have a fitted effect of over 55% in size
Target sequence (Q96QE3 whole entry, looked up): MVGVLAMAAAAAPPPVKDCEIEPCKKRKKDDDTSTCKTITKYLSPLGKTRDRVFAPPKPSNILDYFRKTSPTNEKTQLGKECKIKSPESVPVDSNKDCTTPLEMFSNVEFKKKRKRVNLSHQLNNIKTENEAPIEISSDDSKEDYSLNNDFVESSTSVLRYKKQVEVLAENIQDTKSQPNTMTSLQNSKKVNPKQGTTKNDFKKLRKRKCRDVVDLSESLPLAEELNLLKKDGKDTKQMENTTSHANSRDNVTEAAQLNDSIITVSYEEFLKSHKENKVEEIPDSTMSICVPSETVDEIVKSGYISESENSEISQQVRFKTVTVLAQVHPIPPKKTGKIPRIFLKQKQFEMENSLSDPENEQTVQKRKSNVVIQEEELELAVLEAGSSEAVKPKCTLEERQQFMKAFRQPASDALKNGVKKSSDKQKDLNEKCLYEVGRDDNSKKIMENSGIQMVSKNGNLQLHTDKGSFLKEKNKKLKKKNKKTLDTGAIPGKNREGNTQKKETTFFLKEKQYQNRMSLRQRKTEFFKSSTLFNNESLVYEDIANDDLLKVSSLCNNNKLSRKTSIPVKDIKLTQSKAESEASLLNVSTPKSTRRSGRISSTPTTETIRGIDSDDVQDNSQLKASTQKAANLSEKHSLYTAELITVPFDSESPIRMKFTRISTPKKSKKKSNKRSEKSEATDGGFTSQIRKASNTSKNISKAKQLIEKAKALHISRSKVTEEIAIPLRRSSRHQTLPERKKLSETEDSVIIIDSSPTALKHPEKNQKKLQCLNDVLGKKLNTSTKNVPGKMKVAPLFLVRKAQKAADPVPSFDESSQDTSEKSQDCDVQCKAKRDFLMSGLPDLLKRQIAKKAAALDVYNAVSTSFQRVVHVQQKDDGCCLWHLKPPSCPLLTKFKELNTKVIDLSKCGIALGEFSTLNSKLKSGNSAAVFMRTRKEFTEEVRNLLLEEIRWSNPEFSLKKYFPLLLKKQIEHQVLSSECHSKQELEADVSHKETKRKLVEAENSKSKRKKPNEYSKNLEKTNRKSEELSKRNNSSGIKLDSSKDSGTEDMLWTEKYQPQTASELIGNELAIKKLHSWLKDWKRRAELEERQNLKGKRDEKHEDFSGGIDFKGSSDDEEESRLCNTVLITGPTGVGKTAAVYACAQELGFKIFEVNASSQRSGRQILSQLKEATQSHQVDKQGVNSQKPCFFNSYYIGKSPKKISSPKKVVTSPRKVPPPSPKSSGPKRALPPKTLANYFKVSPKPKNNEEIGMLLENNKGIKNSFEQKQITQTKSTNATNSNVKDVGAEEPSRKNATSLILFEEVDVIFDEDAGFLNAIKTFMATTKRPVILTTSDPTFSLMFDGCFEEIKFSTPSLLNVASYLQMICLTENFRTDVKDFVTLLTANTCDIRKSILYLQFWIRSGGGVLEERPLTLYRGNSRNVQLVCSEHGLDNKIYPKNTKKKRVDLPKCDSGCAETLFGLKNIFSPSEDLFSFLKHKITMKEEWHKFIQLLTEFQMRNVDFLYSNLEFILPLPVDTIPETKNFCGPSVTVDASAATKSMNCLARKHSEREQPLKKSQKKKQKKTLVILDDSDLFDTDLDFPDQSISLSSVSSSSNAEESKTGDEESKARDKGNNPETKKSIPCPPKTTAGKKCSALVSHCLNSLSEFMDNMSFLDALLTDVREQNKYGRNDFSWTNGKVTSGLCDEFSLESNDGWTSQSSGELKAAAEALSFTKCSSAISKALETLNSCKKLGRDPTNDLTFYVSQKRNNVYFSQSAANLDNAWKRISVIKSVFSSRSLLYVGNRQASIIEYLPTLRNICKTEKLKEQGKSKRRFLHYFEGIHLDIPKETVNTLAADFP
ELG1-Luc MMS – MMS-stimulated human ELG1 repair inhibition, confirmed | HEK293T luciferase-tagged ELG1 level, MMS stimulated | hit rate 53% among 670 | shares compounds with ELG1 DNA repair | Potency, µM (titrated, usually from 46.1 µM), without a hit: top-dose activity change, negative = inhibition, hits mostly inhibitors; also: potency is read from the fitted curve at half-maximal effect; nearly all actives have a fitted effect of over 60% in size
ELG1 5FU viab – confirmation of ELG1 repair inhibitors: viability with 5FU. shares compounds with ELG1 DNA repair. cell viability with 5-FU, ELG1-dependent repair. Potency, µM (highest dose often 46.1 µM), for the others: top-dose activity change, negative = viability loss, most hits filed as cytotoxic. 670 tested, under 10 active. AID 624250;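 also: ELG1-luc HEK293T cells cotreated with 5-fluorouridine at 10 µM final; potency is read from the fitted curve at half-maximal effect; viability measured 16 h after compound addition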
ELG1 MMS cell – confirmation of ELG1 repair inhibitors: viability with MMS. hit rate 33% among 670. AID 624251. Cell viability with MMS, ELG1-dependent DNA repair. Potency, µM (doses to about 46.1 µM), without a hit: at the top dose activity change, negative = viability loss, usual class: cytotoxic. shares compounds with ELG1 DNA repair;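 also: ELG1-luc HEK293T cells co-treated with 10 µM MMS; potency is read from the fitted curve at half-maximal effect; viability read 16 h after compound addition; nearly all actives have a fitted effect of over 60% in size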
ELG1 unstim viab – counter-screen for ELG1 repair inhibitors: unstimulated cell viability | hit rate 8% among 900 | shares compounds with ELG1 DNA repair | cell viability counter-screen, unstimulated, luminescence | Potency, µM (top dose mostly 45.9 µM), for inactives: at the highest dose activity change, negative = loss of viability, usual class: cytotoxic | AID 624252;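 also: potency is read from the fitted curve at half-maximal effect; compound exposure lasted 16 hours before reading; nearly all actives have a fitted effect of over 55% in size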
FLuc enzyme – firefly luciferase inhibition counter-screen. purified firefly luciferase, luminescence counter-screen. shares compounds with ELG1 DNA repair. Potency, µM (top dose mostly 57.5 µM), for the others: at the highest dose activity, negative = inhibition, hits mostly inhibitors. hit rate 10% among 350; also: potency is read from the fitted curve at half-maximal effect
An asterisk follows results filed as active; ? = inconclusive; . = no result given. A selection: hits, their analogues and other compounds. The true share with any hit is near 19%. Unless noted, calls follow the shape of the dose curve; as a rule, active = well fitted curve in the direction sought with a large enough effect; inconclusive = small, poorly fitted or top-dose-only effect, or another doubt; inactive = no such curve, though single readings can be large; an effect the other way counts as inactive or inconclusive. Unless noted, % is scaled to controls: 0 for no effect and ±100 for the full control effect.

SMILES	DT40 TDP1 CPT	HT1080NT lethal	HT1080 IDH1KD tx	TDP1 cell noCPT	ELG1 DNA repair	IL-1B inflam inh	ELG1-Luc inh	ELG1-Luc MMS	ELG1 5FU viab	ELG1 MMS cell	ELG1 unstim viab	others
O=C(Cc1ccccc1)c1ccccn1	?	5.5%	17.2%	?	.	0.2	.	.	.	.	.
C/C=C1/CN2CC[C@]34C(=C(C=O)[C@H]1C[C@@H]23)Nc1ccccc14	-13.9%	.	.	?	.	.	.	.	.	.	.
COc1ccc(C(=O)CC2(CC(=O)c3ccc(OC)cc3)C(=O)N(C)C(=O)N(C)C2=O)cc1	10.6%	11.6%	6.9%	3.7%	1.64µM*	?	0.499µM*	2.6%	?	1.1%	-4.4%
CC1OC(=O)C(C(C)C)NC(=O)C(C(C)C)OC(=O)C(C(C)C)NC(=O)C(C)OC(=O)C(C(C)C)NC(=O)C(C(C)C)OC(=O)C(C(C)C)NC(=O)C(C)OC(=O)C(C(C)C)NC(=O)C(C(C)C)OC(=O)C(C(C)C)NC1=O (configuration not stated)	0.177µM*	.	.	0.223µM*	.	.	12.4%	0.0354µM*	?	0.0792µM*	0.0354µM*	ELG1 FLuc counter=?;FLuc enzyme=4.2%
Cc1cc(C(=O)OCC(=O)Nc2ccc(F)cc2)c(C)n1C1CC1	-0.6%	-0.8%	12.3%	-10.7%	?	-6.3	.	.	.	.	.
CC(=O)OC1CC[C@]2(C)C(CCC3C2CC[C@]2(C)C(C4=CC(=O)OC4)C(OC(C)=O)CC32O)C1 (some centres not stated)	-18.4%	.	.	?	.	.	1.41µM*	0.888µM*	?	1.25µM*	0.628µM*
CCCCCCCCCCCCCC(=O)O[C@@H]1[C@@H](C)[C@@]2(O)[C@H](C=C(CO)C[C@]3(O)C(=O)C(C)=C[C@@H]23)[C@@H]2C(C)(C)C12OC(C)=O (some centres not stated)	.	.	.	.	.	.	.	.	.	.	?	ELG1 FLuc counter=78.6%;FLuc enzyme=?
C[C@H]1CCC[C@@H](O)CCC/C=C/c2cc(O)cc(O)c2C(=O)O1	?	?	8.91µM*	20.6µM*	2.82µM*	?	3.97µM*	3.97µM*	-7.2%	?	?
O=C1NCN(c2ccccc2)C12CCN(C(c1ccnc3ccccc13)c1nnnn1C1CCCC1)CC2 (configuration not stated)	?	-9.9%	-6.6%	?	.	-3.5	.	.	.	.	.
CN1CCN(C(=O)O[C@H]2c3nccnc3C(=O)N2c2ccc(Cl)cn2)CC1	9.9%	-0.8%	4.2%	13.6%	-2.9%	-10.3	.	.	.	.	.
COc1ccc(/C(=N/OC(C)=O)c2nccc3cc(OC)c(OC)cc23)cc1OC	-6.5%	-1.7%	-4.2%	-28.5%	3.26µM*	-12.7	?	1.9%	?	7.6%	3.8%
O=C1CN=C(c2ccccc2)c2cc(Br)ccc2N1	11.4%	-0.4%	-4.9%	?	-4.6%	16.2	.	.	.	.	.
C[C@@H]1C[C@@H]2[C@H]([C@H]3C=C(COC(=O)c4ccccc4)[C@@H](O)[C@]4(O)[C@@H](O)C(OC(=O)c5ccccc5)=C[C@@]14C3=O)C2(C)C	.	.	.	.	.	.	.	.	.	.	?	ELG1 FLuc counter=95.7%;FLuc enzyme=-1.2%
CC(=O)OC1CCC23C(=O)OC45CCC(C6=CC(=O)OC6)C4(C)CCC2C5CCC3(O)C1 (configuration not stated)	11.6µM*	.	.	10.3µM*	.	.	1.25µM*	0.628µM*	?	1.25µM*	0.445µM*
CC1O[C@@H](OC2CC[C@@]3(C=O)C4CC[C@]5(C)C(C6=CC(=O)OC6)CC[C@@]5(O)C4CC[C@]3(O)C2)C(O)C(O)C1O (some centres not stated)	0.461µM*	.	.	0.581µM*	.	.	0.315µM*	0.158µM*	?	0.281µM*	0.141µM*	ELG1 FLuc counter=?;FLuc enzyme=-8.4%
CCCC(=O)O[C@@H]1[C@@H](C)[C@@]2(O)[C@@H](C=C(CO)C[C@]3(O)C(=O)C(C)=C[C@@H]23)[C@@H]2C(C)(C)[C@]12OC(=O)CCC	.	.	.	.	.	.	.	.	.	.	?
CC(=O)N1CC(=O)Nc2ccc(Br)cc2C1c1ccc(F)cc1 (configuration not stated)	5.2%	-1.4%	-10.3%	13.7%	6.3%	13.4	.	.	.	.	.
C=CC(=O)OCCO	-26.6%	0.2%	14.8%	-28.0%	.	-25.7	.	.	.	.	.

Source: PubChem BioAssay
